An excerpt weighted towards active compounds, which were near 1.5% of everything screened.
Six1-Eya2 inh: qHTS Assay for Inhibitors of the Six1/Eya2 Interaction; Homeobox protein SIX1 (Homo sapiens) + Protein phosphatase EYA2 (Homo sapiens), …; AlphaScreen GST-Six1/His-Eya2 binding, biochemical; active compounds read low; activity change, % (test concentration not listed); actives 0.56% (n = 360,000); AID 651725, 2012; in the data active = activity change below about -65%; inconclusive = mostly about -30% to -63%
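Six1/Eya2 binding was read as AlphaScreen signal after compounds were pinned into GST-Six1 plus His-tagged Eya2 (5X stock 250/500 nM) in pH 8.0 Tris/NaCl/TCEP buffer, beads added, then incubated 1 h, 37 C, dark.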
Eya2 inh: qHTS Assay for Inhibitors of the Phosphatase Activity of Eya2. Protein phosphatase EYA2 (Homo sapiens), O00167. recombinant Eya2, OMFP fluorescence dephosphorylation (OMFP is methylfluorescein phosphate). Potency, µM (highest dose often 76.9 µM), inactives show top-dose activity, negative = inhibition, most hits filed as inhibitors. actives 0.006% (n = 330,000). AID 488837, 2010; note: potency is the fitted concentration of half-maximal effect
Target sequence (O00167 whole entry, looked up): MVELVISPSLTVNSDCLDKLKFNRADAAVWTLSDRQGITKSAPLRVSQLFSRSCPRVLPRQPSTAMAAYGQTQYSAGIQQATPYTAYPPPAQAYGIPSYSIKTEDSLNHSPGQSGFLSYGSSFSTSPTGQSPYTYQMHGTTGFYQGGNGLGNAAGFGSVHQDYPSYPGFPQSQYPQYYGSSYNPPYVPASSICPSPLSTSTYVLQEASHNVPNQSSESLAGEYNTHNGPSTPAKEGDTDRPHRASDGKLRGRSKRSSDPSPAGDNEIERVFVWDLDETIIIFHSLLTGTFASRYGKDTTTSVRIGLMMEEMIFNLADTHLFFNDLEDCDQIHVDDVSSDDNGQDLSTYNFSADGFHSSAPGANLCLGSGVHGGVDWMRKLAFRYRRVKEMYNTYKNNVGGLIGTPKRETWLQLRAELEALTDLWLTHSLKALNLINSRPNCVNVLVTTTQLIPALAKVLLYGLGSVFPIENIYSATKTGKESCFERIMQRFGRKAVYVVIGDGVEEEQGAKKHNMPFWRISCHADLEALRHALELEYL
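Eya2 (0.2 uM) preincubated 10 min at ambient with compound, then OMFP substrate added at 50 uM; 10 min reaction in 50 mM HEPES pH 7.5, 50 mM NaCl, 5 uM MgCl2, 0.05% BSA, 1 mM DTT. Fluorescence read at Ex 485/Em 525 nm.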
TrxR1 substrate: qHTS Assay for Substrates of Mammalian Selenoprotein Thioredoxin Reductase 1 (TrxR1): qHTS | actives 0.01% (n = 390,000) | purified TrxR1 substrate turnover, NADPH consumption readout | Potency, µM (highest dose often 114 µM), for the others: top-dose activity change, negative = substrate turnover | Thioredoxin reductase 1, cytoplasmic (Rattus norvegicus), O89049 | AID 588456, 2011; note: potency is the fitted concentration of half-maximal effect; nearly all actives have a fitted effect of over 50% in size
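Rat TrxR1, dispensed at 90 nM, was prereduced with 400 uM NADPH (final) for 5 min at ~22 deg C, then incubated with compound 15 min before 400 uM selenite. A first-read NADPH fluorescence drop versus no-compound background flagged substrates.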
rTrxR1 inhibitor: qHTS Assay for Inhibitors of Mammalian Selenoprotein Thioredoxin Reductase 1 (TrxR1): qHTS; Potency, µM (highest dose often 114 µM), for inactives: at the top dose activity change, negative = inhibition, actives largely listed as inhibitors; actives 1% (n = 390,000); recombinant rTrxR1, NADPH fluorescence consumption, selenite substrate; note: potency is the fitted concentration of half-maximal effect; nearly all actives have a fitted effect of over 65% in size
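Rat TrxR1 (90 nM in the dispensed reagent) was pre-reduced with 400 uM NADPH for 5 min at room temperature, then incubated with compound for 15 min. After 400 uM selenite was added, NADPH fluorescence (Ex 340/Em 450 nm) was followed for 8 min.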
GALK inhibitor: qHTS Assay for Inhibitors of Human Galactokinase (GALK). Purified GALK, Kinase-Glo residual ATP luminescence. Potency, µM (doses to about 57.5 µM), without a hit: top-dose activity change, negative = inhibition, most hits filed as inhibitors. actives 0.007% (n = 270,000). AID 1868, 2009; note: potency is the fitted concentration of half-maximal effect
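Human GALK (5 nM) with 35 uM ATP and 100 uM galactose in 20 mM HEPES pH 8.0, 5 mM MgCl2, 60 mM NaCl, 1 mM DTT, 0.01% BSA. After 1 h at room temperature, leftover ATP was read by Kinase-Glo Plus luminescence.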
CtBP-E1A blk: qHTS Assay for Inhibitors of the CtBP/E1A Interaction. CtBP / adenovirus E1A interaction (AlphaScreen). activity change, % (test concentration not listed). AlphaScreen GST-E1A/His-CtBP binding, 1536-well; active compounds read low. AID 651724, 2012. actives 0.49% (n = 340,000); in the data active = activity change below about -65%; inconclusive = mostly about -30% to -63%
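Homogeneous bead-based format: GST-tagged E1A captured on glutathione donor beads, His-tagged CtBP on nickel acceptor beads; compounds precede bead addition by 2 h at 37 °C.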
An asterisk follows results filed as active; ? = inconclusive; / = no result shown; [ ] = remark or other dose. Unless noted, calls come from the whole dose curve; as a rule, active = well fitted curve in the direction sought with a large enough effect; inconclusive = small, poorly fitted or top-dose-only effect, or another doubt; inactive = no such curve, though single readings can be large; an effect the other way counts as inactive or inconclusive. % is set by controls: 0 for no effect and ±100 for the full control effect.

SMILES | Six1-Eya2 inh | Eya2 inh | TrxR1 substrate | rTrxR1 inhibitor | GALK inhibitor | CtBP-E1A blk
Oc1ccccc1/C=N/NC(=S)NCCc1ccccc1 | ? | 5.3% | -0.7% | 11.5% | 5.7% | -65.3*
Cc1ccc(C(=O)c2cn(CC(=O)Nc3ccc(C)cc3Cl)c3nc(C)ccc3c2=O)cc1 | / | / | -3.6% | 17.5% | / | /
COc1ccccc1CNC(=O)c1ccc(N2CCCC2)c(NC(=O)NCc2ccccc2)c1 | / | / | -1.2%[57.1 µM] | -0.5%[57.1 µM] | / | /
CCn1cc(C(=O)NCCOC)c(=O)c2cc(S(=O)(=O)N3CCOCC3)ccc21 | / | / | -3.1% | 2.5% | / | /
COc1ccc([N+](=O)[O-])c(S(=O)(=O)c2ccccc2)n1 | 2.6 | 5.9% | 1.5%[57.1 µM] | ? | 13.7% | 3.6
O=[N+]([O-])c1cccc(C2Nc3cccc4cccc(c34)N2)c1 | -9.9 | -2.4% | -8.3% | 50.1µM* | -4.0% | 4.7
Cc1ccc(C2CC(c3cccs3)=NN2C(=O)CCl)cc1 (stereo not given) | 19.6 | 3.3% | 4.4% | 12.6µM* | 3.2% | 4.4
Cc1ccc(CN(C)C(=O)C2CCC(=O)N(CC3CCCCC3)C2)o1 (stereo not given) | 18.3 | 6.7% | 6.1% | 39.8µM* | -0.4% | 8.0
Cc1cccc(N2CCN(C(=O)CN3C(=O)COc4ccc(S(=O)(=O)N5CCC(C)CC5)cc43)CC2)c1C | / | / | 1.8% | 12.1% | / | /
CCC/C=C1/CCCOC(C(=O)NCCN2CCOCC2)(C(F)(F)F)C1 (stereo not given) | 8.0 | / | -0.8% | -8.7% | / | 2.7
Cc1ccc(S(=O)(=O)CCC(=O)Oc2ccc3c(C)cc(=O)oc3c2)cc1 | 3.0 | 21.1% | 381.5% | 70.8µM* | / | -2.8
COC(=O)c1ccc(OC(=O)/C=C/c2ccco2)cc1 | -84.8* | 2.9% | 0.5% | 6.0% | 0.0% | -92.6*
N#CC1=C(N)Oc2cc3ccccc3cc2C1c1cccnc1 (stereo not given) | -3.2 | 0.0% | -9.8% | -32.1% | -2.1% | -5.3
COC1=CC(=O)c2c(ccc3ncnc(N)c23)C1=O | ? | / | 79.4µM* | ? | / | 5.1
C[C@H](C(=O)OCO/N=[N+](\[O-])N1CCCC1)c1cccc2ccccc12 | / | / | -10.1% | 17.8µM* | / | /
Cc1nnc(NC(=O)c2nc(S(=O)(=O)Cc3ccccc3C)ncc2Cl)s1 | -24.7 | 4.4% | 7.2% | 50.1µM* | 2.7% | -24.7
COc1ccc2c(c1)c1ncnc(N3CCN(Cc4ccc5c(c4)OCO5)CC3)c1n2C | / | 0.7% | / | / | -1.6% | /
COC(=O)c1ccccc1NC(=O)c1nc(S(=O)(=O)Cc2ccccc2)ncc1Cl | -25.4 | 0.7% | 7.8% | 8.91µM* | -3.6% | /
COc1cc(/C=N/N2C(=O)CSC2=S)cc(Br)c1O | ? | 25.0% | 6.5%[57.1 µM] | -51.5% | 1.0% | -0.1
Cc1ccc(C)c(NC(=S)N(CCN(C)C)C(C)c2ccccn2)c1 (stereo not given) | -70.3* | 2.8% | 2.4% | 17.4%[0.0914 µM] | -0.6% | -65.3*
COc1ccc(-c2c(C)[nH]n3c(=O)c(Cc4ccccc4)c(C)nc23)cc1 | -67.1* | -2.9% | -5.2% | -8.0% | / | -70.9*
O=C(CSc1nc2c([nH]c3ccccc32)c(=O)n1-c1ccc(Cl)cc1)NCC1CCCO1 (stereo not given) | / | / | 1.4%[57.1 µM] | 9.6%[57.1 µM] | / | /
O=[N+]([O-])c1ccccc1C=NN1CCCCCC1 | -70.0* | / | -5.1% | 7.3%[57.1 µM] | / | ?
CCN(CC(=O)Nc1ccccc1C(F)(F)F)C(=O)C1CC(=O)N(Cc2ccccc2)C1 (stereo not given) | -85.8* | 7.5% | -8.5% | -9.2% | / | -2.0

Bioassay records (PubChem BioAssay)
